This is a sample that favours compounds with a hit; in the whole collection about 3.2% have one here.
NRP1-CendR mod = NRP-1/CendR interaction modulation; FAM-RPARPAR peptide binding to NRP-1, fluorescence polarization; inhibition, % at 25 µM; 360,000 compounds, 0.85% hits; AID 602438;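 active = inhibition or corrected inhibition above about 18%, plus a signal ratio from 0.5 to 1.5, limit read from the data, passing the limit was not always enough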
MEKK2mut PB1 HTS = signal of MEK5 binding to mutant human MEKK2 PB1 domain. bead flow cytometry, Alexa488-MEK5 binding to MEKK2 mutant. percent response, % at 10 µM. 290,000 compounds, 0.35% hits; in the data active = percent response above about 24%, passing the limit was not always enough
MEKK3 PB1 HTS = raises or lowers MEK5 binding to the human MEKK3 PB1 domain | bead-based flow cytometry, Alexa488-MEK5 binding to MEKK3; actives lie on both sides; 0 = blocked by unlabeled MEK5, 100 = vehicle | binding response (% of control), % at 10 µM | 290,000 compounds, 1.4% hits;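 active = binding response more than 3 SD above or below the average of its plate-row segment, actives on both sides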;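 also: Alexa488 bead fluorescence after subtracting the streptavidin-only scavenger bead signal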
Target sequence (Q99759 whole entry, looked up, the tested form may be a part): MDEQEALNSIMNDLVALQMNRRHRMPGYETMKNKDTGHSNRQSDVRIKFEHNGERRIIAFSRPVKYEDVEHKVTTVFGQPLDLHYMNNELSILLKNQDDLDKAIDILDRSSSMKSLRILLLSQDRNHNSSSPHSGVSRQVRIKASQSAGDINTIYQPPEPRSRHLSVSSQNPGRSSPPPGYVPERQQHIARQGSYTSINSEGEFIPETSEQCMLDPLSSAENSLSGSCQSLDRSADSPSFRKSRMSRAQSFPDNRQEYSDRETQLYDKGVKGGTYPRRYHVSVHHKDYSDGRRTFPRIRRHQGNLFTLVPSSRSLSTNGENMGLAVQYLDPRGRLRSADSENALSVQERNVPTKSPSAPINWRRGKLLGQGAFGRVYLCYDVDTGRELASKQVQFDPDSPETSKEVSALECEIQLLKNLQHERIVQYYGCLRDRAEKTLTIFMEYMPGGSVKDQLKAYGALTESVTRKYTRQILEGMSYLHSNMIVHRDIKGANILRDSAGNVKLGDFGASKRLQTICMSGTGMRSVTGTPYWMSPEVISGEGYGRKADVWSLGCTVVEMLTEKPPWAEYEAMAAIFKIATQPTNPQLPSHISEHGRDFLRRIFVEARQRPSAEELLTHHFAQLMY
MEKK2 WT-MEK5 = raises or lowers MEK5 binding to wildtype human MEKK2 PB1 domain. Q9Y2U5. bead flow cytometry, Alexa488-MEK5 binding to MEKK2 WT; actives lie on both sides. binding response (% of control), % at 10 µM. 290,000 compounds, 1.1% hits. AID 1531; in the data active = binding response below about 67% or above about 130%
SKN-1 block = inhibitors of C. elegans SKN-1; C. elegans VP596 Pgst-4::GFP/RFP ratio, acrylamide-induced, 24 h; inhibition, % at 21.8 µM; 360,000 compounds, 0.49% hits;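 active = interference check ratio from 0.5 to 1.5 plus GFP to RFP signal ratio inhibition reaching or exceeding a fixed threshold, cut at about 30% in these data, passing the limit was not always enough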
Hits are given with their value; n = inactive; x = not tested or not shown; [ ] = dose if it differs, or a comment.

SMILES	NRP1-CendR mod	MEKK2mut PB1 HTS	MEKK3 PB1 HTS	MEKK2 WT-MEK5	SKN-1 block
COc1ccc(N(CC(=O)N2CCc3ccccc3C2)S(C)(=O)=O)cc1OC	n	n	n	n	n
Cn1cnc(S(=O)(=O)N2CCCCC2c2cc(C(=O)Nc3ccc(F)c(Cl)c3)no2)c1 (stereo not drawn)	n	x	x	x	n
Cc1cc2cc(CNC(=O)COc3ccccc3)ccc2n1C	n	n	n	n	n
COc1ccccc1N1CCN(S(=O)(=O)CCNC(=O)C23CC4CC(CC(C4)C2)C3)CC1	n	n	n	n	n
CC(NC(=O)c1ccco1)C(=O)N1CCN(C(c2ccccc2)c2ccccc2)CC1 (stereo not drawn)	n	n	n	n	n
O=S1(=O)CC(c2ccccc2)=NN=C(c2ccccc2)C1	n	x	x	x	36
Clc1ccc(-c2csc(-c3ccno3)n2)cc1	n	n	n	n	n
CN1CCCN(C(=O)c2c(F)cccc2Cl)CC1	n	n	n	n	n
CC1Cc2ccccc2N1C(=O)CSc1nnc2c(n1)[nH]c1ccc(F)cc12 (stereo not drawn)	22	n	n	n	n
CN(C)S(=O)(=O)c1ccc(N2CCCC2)c(C(=O)NCCc2ccc(F)cc2)c1	n	n	n	n	n
O=C(CSc1nc2ccccc2s1)CSc1nc2ccccc2s1	n	n	n	n	n
CCn1c(N2CCN(CC(=O)c3ccc(OC)cc3)CC2)nc2ccccc21	n	n	2.0[inhibitor]	2.0[inhibitor]	n
CC1(C)CC(NC(=O)C2CCN(S(=O)(=O)c3ccc(Cl)c(C(F)(F)F)c3)CC2)CC(C)(C)N1	n	x	x	x	n
Cn1c(SCC(=O)NNC(=O)c2ccccc2)nnc1C1CC1	24.4	n	n	n	n
COc1ccc(C2C(C(C)=O)=C(C)N=c3s/c(=C\c4cc(C)n(C)c4C)c(=O)n32)c(OC)c1 (stereo not drawn)	n	n	n	n	39
CCN1CCN(CCNC(=O)c2ccc3nc(-c4cccc(C)c4)c(-c4cccc(C)c4)nc3c2)CC1	n	25	n	151	n
O=C(NCCO)c1ccc2c(c1)S(=O)(=O)c1ccccc1C2=O	22	n	n	n	n
Nc1ccc(C(=O)Nc2ccc(Nc3ccncc3)cc2)c([N+](=O)[O-])c1	27	x	x	x	n
COCCCNCC(O)COc1ccccc1F (stereo not drawn)	n	n	n	10	n
O=C(/C=C/Nc1ccccc1)c1ccccc1	n	x	x	x	35.6
Cc1ccccc1N(C(=O)Cc1cccs1)C(C(=O)NCC1CCCO1)c1cccnc1 (stereo not drawn)	n	n	n	n	n
CCCCC(CC)CN=C(N)NC(N)=NCCCCCCN=C(N)NC(N)=NCC(CC)CCCC (stereo not drawn)	n	x	x	x	38
COc1ccc(C(CNC(=O)c2ccc(S(=O)(=O)Nc3ccc(F)cc3)cc2)N(C)C)cc1 (stereo not drawn)	n	31.0	n	n	n
C[C@]12CC[C@H](O)CC1=CCC1C2CC[C@@]2(C)C1CCC21OCCO1 (stereo partly drawn)	n	x	x	x	n
CN1CCN(C2=C(Cl)C(=O)N(c3ccc(Cl)cc3)C2=O)CC1	n	n	n	n	n
SMILES	NRP1-CendR mod	MEKK2mut PB1 HTS	MEKK3 PB1 HTS	MEKK2 WT-MEK5	SKN-1 block
CCc1nnc(NC(=O)CSc2nnc(CCc3nc4ccccc4[nH]3)n2C)s1	19	n	n	n	n
CN(C)C(=O)CNc1ccn2nc(-c3cccc(Cl)c3)cc2n1	n	x	x	x	n
c1ccc(Nc2ncnc3c2oc2ccccc23)cc1	24	n	n	n	n
Cc1c(NC(=O)c2cccs2)cccc1[N+](=O)[O-]	n	n	n	n	n
COc1cccc(S(=O)(=O)N(C)C[C@H]2OCc3cnnn3CCCC(=O)N([C@H](C)CO)C[C@H]2C)c1	n	x	x	x	n
COCCN(Cc1ccccc1)C(=O)c1cccc(S(=O)(=O)N2CCN(Cc3ccccc3)CC2)c1	n	x	x	x	n
COc1cccc(C2C(C(=O)NCc3ccccc3)=C(C)Nc3ncnn32)c1 (stereo not drawn)	n	n	n	n	n
Cc1nc(C)n(CCNC(=O)c2ccco2)n1	n	n	n	n	n
CCN(c1cccc(C)c1)S(=O)(=O)c1ccc(-n2cccn2)cc1	22	n	n	n	n
CCOC(=O)c1[nH]cnc1C(=O)N1CCC(C)CC1	n	x	x	x	n
N/C(=N\OC(=O)c1ccc(Cl)cc1Cl)c1cccnc1	n	n	n	n	54
CC(C)Oc1cccc(C(=O)Nc2ccc(CN3CCOCC3)cc2)c1	n	n	n	n	35
CC/C(=C1/C(=O)CC(C)(C)C(C(=O)OC)C1=O)N1CCCC1 (stereo not drawn)	35.0	n	n	n	n
Cc1cccc(NC(=O)CNC(=O)CSc2nnc(C(F)(F)F)n2C)c1C	n	x	x	x	n
COC(=O)N/N=C/c1cn(CCOc2ccc(OC)cc2)c2ccccc12	n	n	n	n	n
Cc1ccc(F)cc1C(=O)N1CCCCC1c1cc(C(=O)Nc2ccccc2)no1 (stereo not drawn)	n	x	x	x	n
CCOC(=O)c1c(NC(=O)Cn2nnc3ccccc32)sc2c1CCC(C)C2 (stereo not drawn)	n	n	n	n	n
Cc1ccccc1CN1CCN(c2ccc(S(=O)(=O)N3CCCC3)cn2)CC1	n	x	x	x	n
CCC(C)(C)c1ccc(Oc2cccc(C(=O)O)c2)cc1	n	n	n	n	n
Clc1cccc(-c2nc3ccc(Br)cn3c2Cc2ccccc2)c1	n	x	x	x	36
Cc1cc2cc(CNC(=S)Nc3ccc(OC(F)F)cc3)ccc2n1C	n	n	n	n	46
CCOC(=O)c1nc2cc3n(c(C)c-2c1C)C(C)C(C)=C3C (stereo not drawn)	n	n	127	n	n
c1ccc(OCCCN2CCCC2)cc1	23	n	n	n	n
CCc1sc(N(C(=O)Cc2ccccc2)c2cccc(F)c2)nc1-c1ccc(C)cc1	n	n	n	n	44
CC(=O)Cn1nnc2sc3c(c2c1=O)CCC(C(C)(C)C)C3 (stereo not drawn)	n	n	n	n	n
SMILES	NRP1-CendR mod	MEKK2mut PB1 HTS	MEKK3 PB1 HTS	MEKK2 WT-MEK5	SKN-1 block
C[C@@H](C(=O)Nc1cccnc1)n1c(=O)[nH]c2ccccc2c1=O	35	n	n	n	n
OCC1(Cc2ccc(Cl)cc2)CCN(Cc2ccccc2F)CC1	n	n	n	n	n
CC(Sc1nc2ccccc2s1)C(=O)NCc1ccc2c(c1)OCO2 (stereo not drawn)	n	n	n	n	n
COc1ccc2c3c(cccc13)N(C)N=C2C	63	x	x	x	41
O=c1oc(/C=C/c2ccccc2)nc2sc3c(c12)CCC3	25	n	n	n	n
CCOC(=O)C1CCCN(CCC(=O)Nc2ccccc2C)C1 (stereo not drawn)	23	n	n	n	n
CC(=O)c1ccc(Oc2ccc(C(C)=O)cc2)cc1	n	n	n	n	n

Assay outcomes deposited in PubChem BioAssay by several laboratories.
